Screening results deposited in PubChem by National Center for Advancing Translational Sciences (NCATS).
KDM5B inh = KDM5B demethylase inhibition | Q9UGL1 | KDM5B demethylase, FDH-coupled NADH fluorescence (FDH is formaldehyde dehydrogenase) | Potency, µM (top dose mostly 57.7 µM), actives largely listed as inhibitors | actives 2.6% (n = 220,000) | AID 1347165; active = well fitted inhibition curve with a large enough effect; note: nearly all actives have a fitted effect of over 70% in size
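Measured: NADH fluorescence change, 30 min, RT. System: KDM5BΔAP 200 nM final, H3K4me3 peptide, α-KG, Fe(II), ascorbate, NAD⁺ plus FDH, pH 7.5 HEPES. Compounds: titrated, 10 min pre-incubation with enzyme.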
Each line names hits and unclear results; the compound was inactive in the other large screens. This excerpt belongs to a sample that is enriched for hits.

CN(C)c1ccc(-c2nnnn2[C@H]2CO[C@H]3[C@@H]2OC[C@H]3OC(=O)Nc2ccc(Oc3ccccc3)cc2)cc1	KDM5B inh 13µM
COc1ccc(-c2nc(SC(C)C(=O)NC(C)(C)C)n[nH]2)c(OC)c1 (centres undefined)	none
CCCc1noc(-c2cccn3c(CNC(=O)CCc4ccccc4)nnc23)n1	KDM5B inh 18µM
Cc1cc(=O)n(CC(=O)Nc2ccc(Br)cc2F)c(N2CCC(C)CC2)n1	none
O=C1Nc2ccc(-c3cccc(C(F)(F)F)c3)cc2C(=O)N2CCN(C(=O)c3ccco3)C[C@@H]12	KDM5B inh 35µM
CN(C)CCOCC1(C)COc2ccc(C(=O)Nc3cccc(Cl)c3)cc2N1 (centres undefined)	KDM5B inh 35µM
CCN1CCCC1CNC(=O)c1nc(-c2ccc3cc[nH]c3c2)no1 (centres undefined)	none
O=C(CC1CCN(C(=O)Nc2cccc(F)c2)C1)NC1CC1 (centres undefined)	none
O=C(OCc1nnc(-c2ccc([N+](=O)[O-])cc2)o1)C1(c2ccc(Cl)cc2)CCC1	none
CN(C)C(=O)c1ccc(NC(=O)c2c[nH]c3ccccc23)cc1	none
O=C(NCCN1CCOCC1)c1ccc(C2CCCNC2)cc1 (centres undefined)	none
O=C(Cc1cccc(C(F)(F)F)c1)N1CCN(c2nnc3ccc(Cl)cn23)CC1	KDM5B inh 25.1µM
CCc1cc(Nc2ccc(OC)cc2)n2ncnc2n1	none
CCNC(=O)N1CCC(Oc2ncccc2C(=O)N(C)C)C1 (centres undefined)	none
CCCN1CCCC12Cc1ccccc1CN(C(=O)CNC(C)=O)C2 (centres undefined)	none
CC1=NOC2(CCN(C(=O)c3ccccc3F)C2)C1 (centres undefined)	none
O=C(c1nc2c(o1)CCN(Cc1cccc(Cl)c1)CC2)N1CCOCC1	none
O=C(c1cc(Cl)ccc1Cl)N1CCC(CN2CCOCC2)CC1	none
O=C(NC1CCC(O)CC1)c1ccc(-c2ncc3cnc(-c4cccc(F)c4)cn23)cc1 (centres undefined)	KDM5B inh 22µM
O=C(NC1CCN(c2cc(-c3cccs3)[nH]n2)CC1)c1ccccc1	none
CC(C)(C)NC(=O)c1cc(-c2ccccc2Cl)nc2ccccc12	none
CC(C)n1ncc2cc(NC(=O)CCc3ncc(-c4ccccc4F)o3)cnc21	none
O=C(Cc1ccc2c(c1)CCCC2)NNC(=O)c1ccncc1	none
Cc1cc(Cl)ccc1NC(=O)N1C[C@H](c2nc(-c3cccnc3)no2)[C@@H](C)C1	none
O=C(CCc1cc2ccccc2[nH]c1=O)N1CCN(C(=O)c2ccco2)CC1	none
COc1ccc(NC(=O)CCc2c(C)[nH]n(-c3ccc(F)cc3)c2=O)cc1OC	none
CCCCCCn1nc(C(=O)Nc2cccc(S(=O)(=O)NC(C)(C)C)c2)c2ccccc2c1=O	none
COc1cccc(CN2CCc3nc(C(=O)N4CCOCC4)oc3CC2)c1	none
CCNC(=O)c1ccc2c(c1)C1(CCCN(C)C1)CN2C (centres undefined)	KDM5B inh 31.6µM
O=C(Nc1ccc2oc(-c3cccc(F)c3)nc2c1)c1ccc2ccccc2c1	none
Cc1noc(-c2ccncc2)c1C(=O)NCCCCc1ccccc1	none
COc1ccc(Br)cc1/C=C1\Oc2cc(OS(C)(=O)=O)ccc2C1=O	none
COc1ccc(Cl)cc1NC(=O)COC(=O)CCS(=O)(=O)c1ccc(C)c(C)c1	none
CC1=C(C(=O)OC(C)(C)C)C(c2ccccc2Cl)NC(=S)N1 (centres undefined)	none
CC(OC(=O)c1ccc2ccccc2n1)C(=O)NC1(C#N)CCCCC1 (centres undefined)	none
COc1ccc(-c2nccc3c(=O)cc(N4CCN(C)CC4)oc23)cn1	KDM5B inh 32µM
O=C(c1cccc(C(F)(F)F)c1)N1CCN(C(=O)C2CC=CCC2)CC1 (centres undefined)	none
COc1ccc(C(=O)NCCn2ccn3nc(-c4cc(C)ccc4C)cc3c2=O)cc1F	none
Cc1ccccc1-c1nc(N2CCOCC2)cc2c1CN(Cc1ccccc1)C2=O	KDM5B inh 32µM
O=C1CN(CC(=O)Nc2ccc(Cl)cc2)CCN1	none
CCN(CC)C(=O)c1cc2c(s1)CCC(C(=O)N1CCN(c3ccccn3)CC1)C2 (centres undefined)	KDM5B inh 28.2µM
COc1ccc(CN2Cc3cc(NC(=O)c4ccccc4)ccc3OC(C)C2=O)cc1 (centres undefined)	none
Cc1ccc(C)c(-c2cc3c(=O)n(CCNC(=O)c4ccccc4F)ccn3n2)c1	none
CC(C)Oc1ccc(C(=O)NC2CCCC2)cc1	none
CN1C(=O)CO[C@H]2CN(c3ccc(C#N)cn3)C[C@H]21	KDM5B inh 35.5µM
Cc1onc(-c2cnn(C)c2NCc2ccccc2)c1C(=O)N1CCN(CCO)CC1	none
CN(Cc1ccccc1)c1oc(COc2ccc(F)cc2)nc1C#N	none
COc1ccc(OC)c(C(=O)/C=C/c2cccs2)c1	none
Cc1cccc(CSc2nnc(COc3ccc(Cl)c(C)c3)n2C)c1	none
COc1ccc(-c2noc(C3CC(=O)N(c4ccccc4)C3)n2)c(OC)c1 (centres undefined)	none
CC(C)NC(=O)Cn1ccn2nc(-c3ccc(F)cc3)c(CO)c2c1=O	none
Brc1ccc(-c2nnc(COc3cccc(-n4cnnn4)c3)o2)o1	none
O=C(Nc1cccc(C(F)(F)F)c1)O[C@@H]1CO[C@H]2[C@@H]1OC[C@@H]2Nc1nccc(-c2ccccc2)n1	none
N#Cc1cccc(C(=O)NC2CCN(c3cc(-c4cccs4)[nH]n3)CC2)c1	none
O=C(Cn1cccc1-c1nc(-c2ccccc2)no1)NCCc1ccc(Cl)cc1	none
COC(=O)[C@@H]1Cc2ncn(Cc3ccc(Cl)cc3)c2CN1S(=O)(=O)c1cccc(C(F)(F)F)c1	none
COc1ccc(NC(=O)c2cc(C)nc3ccccc23)cc1OC	none
CC(C)CCn1nc(C(=O)Nc2nc(-c3ccc(F)cc3)cs2)c2ccccc2c1=O	none
O=C(Nc1ccc(F)cc1)c1c[nH]c2cccnc12	none
CC(=O)N1CCN(C(C(=O)O)c2c[nH]c3cc(Br)ccc23)CC1 (centres undefined)	none
CN1[C@@H](CCC(=O)N2CCC(O)CC2)CNC(=O)[C@@H]2[C@H]1CCN2Cc1ccc(F)cc1	none
Clc1ccc(N/N=C/c2ccccc2)cc1Cl	none
Cc1ccc(NC(=O)CN2N=C(c3ccccc3F)c3cc(Cl)ccc3S2(=O)=O)c(C)c1	none
COc1ccc(CN2CCOC[C@H]2c2ncc(-c3ccc(S(C)(=O)=O)cc3)[nH]2)cc1	KDM5B inh 35.5µM
Cc1cnc(CC2CCCN(C(=O)CCc3c[nH]c4ccccc34)C2)n1C(C)C (centres undefined)	none
CNC(=O)c1cnn2cc(C)ccc12	KDM5B inh 32µM
CN(C)c1nc(N)nc(COc2ccccc2Cl)n1	none
COC(=O)c1ccc(COC(=O)CCS(=O)(=O)c2ccc(F)cc2)cc1	none
O=C(Cc1ccccc1)N1CCC[C@H]1c1nc(-c2ccccc2)no1	none
CN(C)CCNC(=O)C(=O)Nc1cccc(N2CCCS2(=O)=O)c1	none
CCC(C)NC(=O)N1CC(Oc2ccc(-c3noc(C4CCOCC4)n3)cc2)C1 (centres undefined)	none
Cc1onc(-c2ccccc2Cl)c1-c1nc(C2CCOC2)no1 (centres undefined)	none
Cc1ccccc1-c1cnc2[nH]cc(CC(=O)Nc3ccccc3)c2c1	KDM5B inh 35µM
CCS(=O)(=O)N1CCc2ccc(NC(=O)NCCC(C)C)cc21	none
CSc1nc(-c2ccccc2)c2ccccc2n1	none
COc1cc(Cl)ccc1C(=O)N[C@@H]1CN(c2ncccn2)C[C@H]1CN(C)C	KDM5B inh 28µM
O=C(O)C1CNCCN(C(=O)c2nc3ccc(F)cc3[nH]2)C1 (centres undefined)	none
Cc1ccc(C(=O)N2CCC(n3cc(-c4nc(C(C)C)no4)nn3)C2)cc1C (centres undefined)	none
O=C(NC1CCCc2ccccc21)c1cc2c(Cl)nc3ccccc3c2s1 (centres undefined)	none
CN(CC(=O)NC(N)=O)C(c1ccccc1)c1ccccc1	none
CC(=O)Nc1cccc(NC(=O)CC2CC3CCC2C3)c1 (centres undefined)	none
